CYP2C9 activ = increases human cytochrome P450 2C9 activity | P11712 | recombinant CYP2C9, luciferin-H conversion, luminescence; active compounds read high; factor 1 = untreated enzyme, 0 = blocked | activation factor at 5 µM | 96,000 compounds, 1.4% hits | AID 1024;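 active = activation factor of 2 or more for CYP2C9 at a 5 µM dose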;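 also: 0 = sulfaphenazole-blocked wells and 1 = vehicle-only wells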
EphB4 antag = EphB4-ephrin-B2 interaction antagonism | P54760 | EphB4 LBD / TNYL-RAW-Alexa532 peptide, fluorescence polarization | inhibition, % at 7 µM | 97,000 compounds, 0.15% hits | AID 720;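 active = inhibition above the screen-wide mean inhibition plus 3 SD, cut at about 15% in these data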;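 also: 0% = DMSO wells and 100% = excess unlabeled TNYL-RAW peptide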
CYP2C19 act = increases human CYP2C19 enzyme activity; P33261; recombinant CYP2C19, luciferin-H EGE luminescence; active compounds read high; 0 = fully inhibited enzyme, 1 = untreated enzyme; activation factor at 5 µM; 96,000 tested, under 10 active; AID 1025;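 active = activation factor of at least 2 at 5 µM in the primary screen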;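 also: 0 = wells with 2.5 mM tranylcypromine and 1 = vehicle-only wells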
Target sequence (P33261 whole entry, looked up): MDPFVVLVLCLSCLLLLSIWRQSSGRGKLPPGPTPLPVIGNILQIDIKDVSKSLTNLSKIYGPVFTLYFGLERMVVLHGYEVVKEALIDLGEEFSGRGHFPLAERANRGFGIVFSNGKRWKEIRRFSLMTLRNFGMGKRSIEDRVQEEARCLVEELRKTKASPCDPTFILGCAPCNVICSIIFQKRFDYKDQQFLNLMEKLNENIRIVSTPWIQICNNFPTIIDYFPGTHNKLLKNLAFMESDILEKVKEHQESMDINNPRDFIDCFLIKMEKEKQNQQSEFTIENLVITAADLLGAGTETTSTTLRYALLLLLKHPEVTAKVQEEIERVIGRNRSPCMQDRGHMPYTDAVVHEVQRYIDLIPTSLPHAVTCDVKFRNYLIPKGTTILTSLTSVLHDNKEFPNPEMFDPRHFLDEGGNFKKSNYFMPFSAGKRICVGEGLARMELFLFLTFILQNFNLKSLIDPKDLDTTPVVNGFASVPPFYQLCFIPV
CYP2C19 inh = inhibitors of human CYP2C19 | CYP2C19 Supersomes, luciferin-H EGE luminescence, 30 min | inhibition, % at 5 µM | 96,000 compounds, 21% hits | AID 778;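 active = CYP2C19 inhibition above a set limit at 5 µM in the primary screen, cut at about 50% in these data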;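 also: plate controls were negative control wells for no effect and 2.5 mM tranylcypromine positive control for full effect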
CYP2C9 inh = blocks human cytochrome P450 2C9. CYP2C9 Supersomes, luciferin-H conversion, luminescence. inhibition, % at 5 µM. 96,000 compounds, 20% hits. AID 777;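 active = blocking of liver enzyme CYP2C9 beyond about 50% at 5 µM, limit read from the data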
Active calls of the source: *; / = no result shown. Compounds with a hit are over-represented: about 27% of the library has one in this group of screens.

SMILES	CYP2C9 activ	EphB4 antag	CYP2C19 act	CYP2C19 inh	CYP2C9 inh
O=C(NCC(c1cccs1)N1CCOCC1)c1ccco1 (stereo unspecified)	0.6	-5	0.6	44	36
O=C(Nc1nnc(-c2ccccc2SCc2ccccc2)s1)Nc1ccccc1F	0.9	4	0.9	6	10
N/C(=N\OC(=O)CCC1CCCCC1)c1cccc([N+](=O)[O-])c1	0.9	-4	0.9	13	8
Cc1cccc(NC(=O)C2NC(=O)CC2c2ccccc2)c1C (stereo unspecified)	0.8	-7	0.4	58*	16
c1ccc(COc2ccc(CN3CCN(c4ccccn4)CC3)cc2)cc1	0.4	-1	0.6	38	59*
CCCCc1nnc(SCCSc2nnc(CCCC)n2N)n1N	0.9	1	1	-4	12
CCc1nc(SCC(=O)c2ccc3c(c2)OCCO3)c2ccccc2n1	0.8	-4	0.9	15	17
CC(=O)Nc1c(C)nn(-c2ccc(C)c(C)c2)c1C	1	-3	0.9	8	4
CC(C)c1[nH]nc2c1C(c1cccc(OC(=O)N3CCOCC3)c1)C(C#N)=C(N)O2 (stereo unspecified)	1	-8	1.1	-6	3
O=C(NCCc1ccncc1)C12CC3CC(CC(C3)C1)C2	0.8	-3	0.1	94*	25
Cc1ccc2c(c1)c(C)c(C)n2CC(O)CN1CCCCC1C (stereo unspecified)	0.9	2	0.3	75*	5
C=C(C)Cn1c(SCC#N)nc2ccccc2c1=O	0.6	8	0.5	47	45
CC(=O)NC1(C(Cl)(Cl)Cl)Oc2ccccc2O1	0.9	1	0.9	14	7
O=C(Nc1cccc(Cl)c1)Nc1ccccc1C(=O)NCc1ccco1	0.4	-2	0.9	14	58*
O=C(Nc1cccc(Cl)c1)N(CCN1CCOCC1)Cc1cccc(Cl)c1	0.1	-5	0.2	85*	94*
O=C(CC1=NCCNC(c2ccccc2)C1)c1ccccc1O (stereo unspecified)	0.9	0	0.6	35	5
O=C(COC(=O)c1ccc(O)cc1)Nc1ccc(N2CCCCC2)cc1	0.3	3	0.4	64*	74*
CNS(=O)(=O)c1cnccc1N1CCN(c2cccc(C(F)(F)F)c2)CC1	0.5	4	0.2	77*	47
COc1ccccc1N/C(N)=N/c1nc(CSc2ccc(C)cc2)cc(=O)[nH]1	0.4	-12	0.4	61*	61*
O=C(CC(=O)c1cc(Cl)ccc1O)c1ccccc1	0.9	-10	0.9	6	13
Cc1nc2nc(Cc3ccccc3)[nH]n2c(=O)c1Cl	0.3	-3	1.1	-14	69*
CCC(C(=O)NCc1ccco1)N(Cc1cccs1)C(=O)CNS(=O)(=O)c1ccccc1 (stereo unspecified)	0.8	6	0.6	44	22
Cc1onc(-c2ccccc2)c1C(=O)N1CCc2ccccc21	0.6	-2	0.1	90*	41
CCOC(=O)CCNC(=O)Nc1ccc2nc(C)n(Cc3ccccc3Cl)c(=O)c2c1	0.1	-1	0.4	55*	94*
CCn1cnc2sc(C(=O)N3CCN(c4ccc(OC)cc4)CC3)c(C)c2c1=O	0.4	-1	0.8	24	57*
SMILES	CYP2C9 activ	EphB4 antag	CYP2C19 act	CYP2C19 inh	CYP2C9 inh
N#CC12CCCCC1CC1CCCCC1(C#N)N2Cc1ccccn1 (stereo unspecified)	1.2	-9	1	3	-17
c1ccc(-c2cc3n(c2)CCc2ccccc2-3)cc1	/	1	/	/	/
COc1cccc(C2c3c(-c4cc(Cl)c(C)cc4O)n[nH]c3C(=O)N2Cc2cccnc2)c1 (stereo unspecified)	0.3	-5	0.6	43	72*
CCOC(=O)Cc1csc(NC(=O)c2ccc(OC)c(OC)c2)n1	0.8	0	0.8	17	22
Cn1c(NC(=O)C2CCCO2)cc(=O)n(C)c1=O (stereo unspecified)	0.3	/	0.8	23	66*
O=C(CN(C(=O)Cn1nnc(-c2cccs2)n1)c1ccc2c(c1)OCCO2)NC1CCCCC1	0	8	0.4	60*	99*
O=C(OCc1ccccc1)N1CCOCCOCCN(C(=O)OCc2ccccc2)CCOCCOCC1	0.2	3	0.7	27	84*
Cc1nc(CS(=O)(=O)c2ccccc2)cc(N2CCOCC2)n1	0.7	-5	0.8	18	30
CC(=O)c1ccc(NC(=O)CN2C(=O)COc3ccc(Cl)cc32)cc1	1	2	0.2	75*	-2
Cc1c(NCc2cc(Cl)cc(Cl)c2O)c(=O)n(-c2ccccc2)n1C	0.1	-8	0.3	73*	85*
CCOc1ccccc1N1CCN(C(=O)c2ccncc2)CC1	0.3	6	0	99*	67*
OC(COCc1ccccc1)CN1CCCC1 (stereo unspecified)	0.9	-3	1	-2	6
C=CCS/C(=N\n1cnc2ccccc2c1=O)N(CC)CC	0.4	-1	0	96*	63*
CSc1nc(N2CCOCC2)c2c(c1C#N)CC(C)(C)OC2	0	-6	0.4	61*	97*
O=C(NCc1ccc2c(c1)OCO2)c1ccc(C2SCC(=O)N2Cc2ccco2)cc1 (stereo unspecified)	0	4	0.3	67*	98*
CCCc1nc(SCC(=O)N2CCc3ccccc32)c2c(C)c(C)sc2n1	0.2	0	0.8	22	80*
COc1ccc(-c2nnc(SCC(=O)Nc3ncc(C)s3)n2-c2ccccc2)cc1OC	0.5	-13	0.4	62*	51*
Cc1c(NC(=O)CSc2nccn2C)c(=O)n(-c2ccccc2)n1C	1.1	5	1.1	-6	-9
COc1ccc(S(=O)(=O)N2CCN(C)CC2)cc1Br	1.8	-9	0.7	28	-78
O=c1c2ccccc2nc(SCc2ccccc2)n1Cc1ccco1	0.6	8	0.9	9	37
O=S(=O)(c1ccc(Cl)s1)N1CCCc2cccc(O)c21	0.9	-1	0.3	72*	15
CCCCN(C)CCCNC(=O)c1cccc(N2CCCC2=O)c1	0.9	-4	1	4	9
CC(C)NC(=O)CN1C(=O)NC(CCc2ccccc2)C1=O (stereo unspecified)	0.9	5	0.9	12	6
COc1cccc(NC(=O)CSc2nnc(Cn3nnc4ccccc43)n2C)c1	/	-1	/	/	/
CCCn1c(SCC(=O)NCCc2ccc(OC)c(OC)c2)nc2c1c(=O)n(C)c(=O)n2C	0.8	-6	0.9	7	20
